Sfp PPTase inh: inhibitors of Bacillus subtilis Sfp phosphopantetheinyl transferase | Biochemical Sfp PPTase activity, qHTS | Potency, µM, without a hit: largest response in the series, negative = inhibition, usual class: inhibitors | 3.5% of 310,000 active | AID 1490;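 note: the enzyme is Sfp with the accession as filed and its product quenches rhodamine fluorescence; 0% = enzyme reaction without inhibitor and -100% = no enzyme wells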
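After 15 min at room temperature with compound, 15 nM Sfp received 5 uM rhodamine-CoA plus 12.5 uM BHQ-2-ybbR (50 mM Hepes pH 7.6, 10 mM MgCl2). Rate came from the fluorescence difference over 30 min, ex 525/em 598 nm.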
BAZ2B inh: inhibitors of human BAZ2B bromodomain. AlphaScreen BAZ2B-H3K14Ac peptide displacement. 4.4% of 360,000 active. Potency, µM (top dose mostly 114 µM), inactives show at the highest dose activity change, negative = inhibition, usual class: inhibitors; note: % is set by controls: 0 for no effect and ±100 for the full control effect; nearly all actives have a fitted effect of over 60% in size
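Compounds, titrated to a top concentration of 110 uM, were incubated 30 min at room temperature with preformed BAZ2B/acetyl-K14 H3 peptide complex (50 nM each). Proximity signal was measured by AlphaScreen after 20 min with beads.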
G9a block: G9a (human) methyltransferase inhibition; G9a H3K9 monomethylation, AlphaScreen, 2 h; 8.8% of 350,000 active; Potency, µM (top dose mostly 102 µM), for inactives: at the highest dose activity, negative = inhibition, hits mostly inhibitors; note: % is set by controls: 0 for no effect and ±100 for the full control effect; nearly all actives have a fitted effect of over 75% in size
Target sequence (Q96KQ7 913-1193 limits assumed): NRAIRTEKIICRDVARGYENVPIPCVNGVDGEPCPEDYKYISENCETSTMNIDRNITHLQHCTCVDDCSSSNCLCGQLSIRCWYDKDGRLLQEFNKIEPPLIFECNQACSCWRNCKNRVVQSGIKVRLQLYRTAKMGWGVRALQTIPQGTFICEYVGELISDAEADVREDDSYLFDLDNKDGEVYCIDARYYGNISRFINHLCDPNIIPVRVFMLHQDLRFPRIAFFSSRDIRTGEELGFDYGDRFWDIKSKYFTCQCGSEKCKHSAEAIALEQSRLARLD
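Signal arises when biotinylated H3K9 peptide, once monomethylated, bridges streptavidin donor and antibody-captured acceptor beads. Enzyme at 20 nM was preincubated 15 min with test compounds; peptide 500 nM and SAM 20 uM then reacted for 2 h.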
JMJD2A Tudor: blocks the human JMJD2A Tudor domain; O75164; AlphaScreen JMJD2A-Tudor / H3K4me3 peptide binding; Potency, µM (titrated, usually from 114 µM), without a hit: top-dose activity change, negative = inhibition, actives largely listed as inhibitors; 4.4% of 390,000 active; AID 504339; note: % is set by controls: 0 for no effect and ±100 for the full control effect; nearly all actives have a fitted effect of over 50% in size
HP1b binding inh: blocks HP1-beta chromodomain binding to methylated histone tails; P83916; Potency, µM (titrated, usually from 114 µM), for inactives: at the highest dose activity change, negative = inhibition, actives largely listed as inhibitors; AlphaScreen HP1-beta / biotin-H3K9me3 peptide binding; 0.56% of 390,000 active; note: nearly all actives have a fitted effect of over 70% in size
Target sequence (P83916 whole entry, looked up): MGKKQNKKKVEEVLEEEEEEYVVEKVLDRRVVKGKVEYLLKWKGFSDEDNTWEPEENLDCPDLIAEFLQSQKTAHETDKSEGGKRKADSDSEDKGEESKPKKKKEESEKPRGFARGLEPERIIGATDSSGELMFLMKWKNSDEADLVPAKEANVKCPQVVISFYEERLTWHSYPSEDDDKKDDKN
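HP1-beta protein (50 nM final) preincubated 30 min at room temperature with biotinylated H3(1-18)K9me3 peptide (50 nM) in PBS pH 7.4, 0.01% Tween-20, then compound added for 30 min. AlphaScreen streptavidin donor/nickel chelate acceptor beads (10 ug/mL final), 30 min dark, luminescence read.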
Active calls of the source: *; ? = inconclusive; . = no result given; ! = not confirmed by another sample; [ ] = remark or other dose. This is a sample that favours compounds with a hit; in the whole collection about 12% have one here. Calls come from the whole dose curve; as a rule, active = well fitted curve in the direction sought with a large enough effect; inconclusive = small, poorly fitted or top-dose-only effect, or another doubt; inactive = no such curve, though single readings can be large; an effect the other way counts as inactive or inconclusive. Potency is the fitted concentration of half-maximal effect.

SMILES	Sfp PPTase inh	BAZ2B inh	G9a block	JMJD2A Tudor	HP1b binding inh
Cc1cc(/C=C2\C(=O)NC(=O)N(c3ccccc3F)C2=O)c(C)n1-c1cc(C(=O)O)cc(C(=O)O)c1	-18%	28µM*	10µM*	11µM*	13µM*
CC(C)c1cc2c(c(O)c1O)[C@]1(C(=O)O)CCCC(C)(C)C1CC2 (some centres undefined)	-108%	.	-38%[2.33 µM]	.	.
CS(=O)(=O)NNP(=O)(NNS(C)(=O)=O)NC(=O)c1ccc(Br)cc1	7%	-14%	45µM*	-17%	44%
COc1cc(CN2CCN(C(=O)COc3ccccc3)CC2)cc(OC)c1OC	-23%	?	?	3.2µM*	-20%
O=c1c2ccc(Cl)cc2[nH]c(=S)n1-c1cccnc1	-2%	-21%	20µM*	18µM*	22%
CCCCn1c(O)c(/C=N/NC(=O)c2ccncc2)c(=O)[nH]c1=O	-5%	?	.	?	41%
CCN1C(=O)C(=Cc2ccc(C)s2)C(=O)N(CC)C1=S	?	45µM*	35µM*	25µM*	40µM*
Cc1ccc(C(=O)C2C(c3ccc(-c4ccccc4[N+](=O)[O-])o3)NC(=O)NC2(O)C(F)(F)F)cc1 (centres undefined)	.	.	.	-3%[11.4 µM]	?
CC(=O)NC1C(OC(=O)Cc2ccccc2)OC(COC(C)=O)C(OC(C)=O)C1OC(C)=O (centres undefined)	19%	-16%	-14%	-18%	26%
CCC(CC)N1CCN(Cc2nc3ccccc3c(=O)n2-c2ccc(F)cc2)CC1	-5%	-27%	13%	-5%	19%
CN1C(=O)CN=C(c2ccc(Cl)cc2)c2cc(Cl)ccc21	-24%	-24%	?	-19%	30%
CN(C)C(=O)Oc1ccc2c(c1)O/C(=C\c1cccc([N+](=O)[O-])c1)C2=O	-3%	-5%	-6%	-19%	36%
CC(C)CN1CCN(Cc2c(F)cccc2Cl)CC1CCO (centres undefined)	-3%	-11%	-24%	-13%	20%[57 µM]
COC(=O)C1=C(c2ccc(OCc3ccccc3)cc2)C[C@@H]2CC[C@H]1N2C(=O)NCCCc1ccccc1	.	1%	25%[2.33 µM]	-21%	24%
CC(=O)OC1C2CCC1C(N1CCCC1)CC2 (centres undefined)	19%	4%	-10%[59 µM]	19%[11.4 µM]	1%
CCN1CCN(C(=O)Cc2c(C)n(C(=O)c3ccc(Cl)cc3)c3ccc(OC)cc23)CC1	-12%	71µM*	50µM*	-35%	28%
O=c1[nH]c(=O)n(Cc2ccccc2)c(O)c1C=Nc1ccc(CN2CCOCC2)cc1	56µM*	43%	?	-7%	21%
N#CC(=Cc1ccc(O)c(O)c1)C(N)=S	.	.	5µM*	.	.
CC(n1cc(C[C@H](N)C(=O)O)c2ccccc21)n1cc(C[C@H](N)C(=O)O)c2ccccc21	28µM*	.	5%[59 µM]	.	.
COc1ccc(NC(=S)NC(NC(=O)CF)C(Cl)(Cl)Cl)cc1[N+](=O)[O-] (centres undefined)	-8%	?	22µM*	?	?
O=C(Cn1cc(C(=O)c2ccccc2)c2ccccc21)Nc1ccc(Br)cc1	.	3%	13%[59 µM]	4%	21%
C=CCN1CC[C@@]23c4c5ccc(O)c4O[C@H]2/C(=N\N=C2/CC[C@@]4(O)[C@H]6Cc7ccc(O)c8c7[C@@]4(CCN6CC=C)[C@@H]2O8)CC[C@]3(O)[C@@H]1C5	-10%	.	.	.	.
COc1cccc(-n2c(CNC(=O)OC(C)(C)C)n[nH]c2=S)c1	50µM*	32%	28µM*	10µM*	30%
Cc1ccc(N2CCNCC2C)cc1 (centres undefined)	.	.	.	-30%	14%
CCCCCCCCN=Cc1c(O)[nH]c(=O)[nH]c1=O	-9%	2%	.	-7%	27%
SMILES	Sfp PPTase inh	BAZ2B inh	G9a block	JMJD2A Tudor	HP1b binding inh
CC(C)CC(CN)CC(=O)O (centres undefined)	20%	.	-2%[2.33 µM]	.	.
Cc1ccc(NC(=O)Cn2cc(C(=O)c3ccccc3)c3ccccc32)cc1	.	-20%	-8%[59 µM]	40µM*	38%
CNC(C)Cc1ccccc1OC (centres undefined)	4%	.	6%[59 µM]	.	.
COc1ccc(CNCCc2ccc(Cl)cc2Cl)cc1	-2%	9%	25%	-2%	22%
C[C@@H]1O[C@H](C[N+](C)(C)C)C[C@@H]1O	22%	.	15%[59 µM]	.	.
O=C1NC(=O)C(=Cc2ccsc2)C(=O)N1	?	4%	-24%	6%	50%
CCOC(=O)N(c1ccccc1)P1(=S)OCCO1	40µM*	7%	?	-23%	-21%
COC[C@H]1OC(=O)c2coc3c2[C@@]1(C)C1=C(C3=O)C2CCC(=O)[C@@]2(C)C[C@H]1OC(C)=O (some centres undefined)	?	.	28µM*!	.	.
CN(C)C1C(=O)C(C(N)=O)=C(O)[C@@]2(O)C(=O)C3=C(O)c4c(O)cccc4[C@@](C)(O)C3[C@H](O)C12 (some centres undefined)	56µM*	.	.	.	.
COCc1cc(C)c(C#N)c(=S)[nH]1	10µM*	?	.	7.9µM*	?
C[C@H](N)C(=O)N[C@@H](C)C(=O)N[C@@H](Cc1ccccc1)C(=O)CCl	17%	.	16µM*	.	.
CCCCCCCCCCCCCCCC[N+](C)(C)C	45µM*!	6%	8.9µM*!	-1%	52%
O=c1[nH]c(=S)n(C2CC2)c(O)c1/C=N/Nc1ccccc1	50µM*	-34%	1.4µM*	?	-1%
CC(Cc1cccc(C(F)(F)F)c1)NCCCc1ccccc1 (centres undefined)	-1%	.	16%[59 µM]	.	.
CN(C)C1=NC(N(C)C)=NP(N(C)C)(N(C)C)=N1	21%	4%	-5%[59 µM]	-5%	17%
C=CCc1cc(C=C2C(=O)N(C)C(=O)N(C)C2=O)cc(OCC)c1OCc1ccccc1	32µM*	3%	3%	?	290%
Cc1cc(/C=C2\C(=O)NC(=O)N(c3ccc(F)cc3)C2=O)c(C)n1-c1cccc(C(=O)O)c1	-16%	-36%	35µM*	-26%	6%
CC1=C(C(=O)O)N2C(=O)C(NC(=O)CCCC(=O)O)C2SC1 (centres undefined)	-4%	0%	.	-26%	13%
O=C(CF)NC(NC(=S)Nc1cccc([N+](=O)[O-])c1)C(Cl)(Cl)Cl (centres undefined)	-3%	-39%	35µM*	-28%	20%
c1ccc(-c2[nH]c(-c3ccccc3)[n+](CC3CO3)c2-c2ccccc2)cc1 (centres undefined)	-12%	?	-22%[59 µM]	?	?
O=C(N/N=C/c1c(O)n(C2CCCCC2)c(=S)[nH]c1=O)c1ccccc1O	-13%	79µM*	75%[59 µM]	7%	45%
Cc1ccc(OCC(=O)N2CCN(Cc3ccc4c(c3)OCO4)CC2)cc1C	7%	?	-8%[12.7 µM]	-15%	16%
c1csc(C2(N3CCCCC3)CCCCC2)c1	18%	.	0%[12.7 µM]	.	.
Cc1ccc(-n2c(O)c(C=NCc3ccccn3)c(=O)[nH]c2=S)cc1	-17%	-13%	.	3%	58%
Clc1ccc(CCNCc2ccncc2)c(Cl)c1	-16%	50µM*	4µM*	32µM*	-6%
Nc1ccc(CCN2CCN(c3cccc(C(F)(F)F)c3)CC2)cc1	26%	.	40µM*	?	-2%
